Inconclusive results are not listed. Where a structure was tested more than once in an assay, its records may differ in their call. The source made the active and inactive calls. How the source made its calls, unless noted: active means hit-call score of the fitted dose curve at least 0.9, where 1 is the maximum; inconclusive means response in the unintended direction; inactive means score below 0.9.
Columns and labels:
[1] = VALA_TUBHUV_Antagonist_TubuleLength: VALA Sciences human Umbilical Vein Endothelial Tubule Formation (TUBHUV) Antagonism Assay (AID 2284325)
How it was run: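 HUVEC–HDF co-culture (1:3) pre-grown 3 days with 10 ng/ml VEGF, then 3 days with compound plus VEGF. Fixed, nuclear and CD31 stained; total tubule length by imaging versus 0.1% DMSO; suramin 100 uM positive control.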

[2] = VALA_TUBIPS_Antagonist_CellCount: Viability Assessment in the VALA Sciences human iPS-derived Endothelial Tubule Formation (TUBIPS) Antagonism Assay (AID 2284335)
Description: VALA_TUBIPS_Agonist is a cell-based, multiplexed assay that uses human iPS-derived endothelial cells (iPSC). Measurements were taken 72 hours after chemical dosing in a 96-well plate.VALA_TUBIPS_Antagonist_CellCount is the one of two assay components measured from the VALA_TUBIPS_Antagonist assay. It is designed to make measurements of viability, a form of viability reporter, as detected with fluorescence intensity signals by HCS Fluorescent Imaging technology. Data from the assay component VALA_TUBIPS_Antagonist_CellCount was analyzed at the endpoint, VALA_TUBIPS_Antagonist_CellCount, in the positive analysis fitting direction relative to DMSO as the negative control and baseline of activity. Using a type of viability reporter, loss-of-signal activity can be used to understand viability. To generalize the intended target to other relatable targets, this assay endpoint is annotated to the cell cycle intended target family, where the subfamily is cell count.
[…]

[3] = VALA_TUBHUV_Agonist_TubuleLength: VALA Sciences human Umbilical Vein Endothelial Tubule Formation (TUBHUV) Agonism Assay (AID 2284337)
How it was run: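 HUVEC co-cultured with fibroblasts (1:3) 3 days in 10 ng/ml VEGF, then 3 days with compound plus VEGF; 0.1 % DMSO neutral control. Fixed, nuclear and CD31 stained; tubule length by fluorescence imaging.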

[4] = VALA_TUBIPS_Agonist_CellCount: Viability Assessment in the VALA Sciences human iPS-derived Endothelial Tubule Formation (TUBIPS) Agonism Assay (AID 2284338)
SERPINA7 (gene 6906) = assay: CCTE_GLTED_hTBG: CCTE's human Thyroxine-binding Globulin (TBG) Inhibition Assay, Great Lakes Toxicology and Ecology Division (GLTED) Lab (AID 2284343);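 further: active chemicals lower fluorescence versus DMSO baseline by displacing probe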
How it was run: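 hTBG + test chem, 2 h; ANSA probe displacement; fluorescence readout ex380/em475; DMSO = neg ctrl/baseline; cell-free.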

[5] = CCTE_Mundy_HCI_iCellGluta_NOG_NeuronCount: CCTE's Neurite Outgrowth Assay in iCellGluta cells for Neuron Count, Mundy Lab (AID 2284340);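 further: cells fixed about 48 h after compound addition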
How it was run: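 Neuron count read by automated high-content imaging of Hoechst 33342 and betaIII-tubulin/Alexa Fluor-488 labelling in human iPSC glutamatergic neurons. Activity fitted relative to DMSO.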

[6] = CCTE_Mundy_HCI_iCellGluta_NOG_NeuriteCount: CCTE's Neurite Outgrowth Assay in iCellGluta cells for Neurite Count, Mundy Lab (AID 2284342);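 further: chemical exposure about 48 hours starting 2 hours after plating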
[7] = CCTE_Deisenroth_5AR_NBTE_acceptor: CCTE's 5alpha-reductase NanoBRET Target Engagement Assay - Autofluorescence Screen, Deisenroth Lab (AID 2284321; active means hit-call score of the fitted dose curve at least 0.9, where 1 is the maximum; inactive means score below 0.9;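 further: compound fluorescence in the acceptor channel under 460 nm excitation flags autofluorescence artifacts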); conditions: actives raise or lower the signal
How it was run: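 Autofluorescence counter-screen: chemicals at an assumed nominal 100 uM in DMSO were scanned in three independent runs with 460 nm excitation. Gain or loss of acceptor signal was fitted bidirectionally against DMSO.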

SRD5A2 (gene 6716) = assay: CCTE_Deisenroth_5AR_NBTE_ratio: CCTE's 5alpha-reductase NanoBRET Target Engagement Assay - Ratio, Deisenroth Lab (AID 2284322; active means hit-call score of the fitted dose curve at least 0.9, where 1 is the maximum; inactive means score below 0.9); conditions: actives raise or lower the signal
How it was run: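 HEK293T transiently expressing SRD5A2-NanoLuc; cells exposed to chemical (8-point, 10 nM - 29.9 uM) for 5 h total, testosterone tracer added for final 2 h. NanoBRET acceptor/donor ratio (650/460 nm), bidirectional fit vs DMSO.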

[8] = TAMU_PeakParms_SingleDonor1434_Asystole: Texas A&M University (TAMU) 1.5-hr Human Induced Pluripotent Stem Cell (iPSC)-derived Cardiomyocytes Calcium (Ca+2) Flux Assay for Cardiotoxicity: Asystole (quiescence of beating) (AID 2284328)
How it was run: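 Donor 1434 iPSC-cardiomyocytes exposed 90 min at 37C, 5% CO2, to 0.2, 1, 10 and 100 uM in 0.5% DMSO. Ca2+ dye fluorescence gave average peak frequency; POD is EC95, a 95% beat-rate drop versus controls.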

[9] = IUF_NPC1_cytotoxicity_72hr: Cytotoxicity Assessment at 72 hours in the Leibniz Research Institute for Environmental Medicine (IUF) Neural Progenitor Cell Proliferation Assay (NPC1) (AID 2284332);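 further: rising LDH signal means more cytotoxicity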
How it was run: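 Spheres of primary human neural progenitors are plated one per well on day 0 in growth-factor medium and dosed at once. After three days at 37C, supernatant LDH is measured fluorimetrically via resazurin reduction.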

[10] = VALA_MIGHUV1_ScratchOnly_CellCount: Viability Assessment in the VALA Sciences human Umbilical Vein Endothelial Cell Migration (MIGHUV) Assay, Scratch Wound Inhibited Recovery (AID 2284327)
How it was run: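 HUVEC scratched after 24 h culture, chemical added within 30 min at 6 concentrations in triplicate (0.1% DMSO vehicle). After 24 h recovery, fixed cells were counted by Hoechst nuclear imaging in the wound area.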

[11] = VALA_MIGHUV1_ScratchOnly_WoundArea: VALA Sciences human Umbilical Vein Endothelial Cell Migration (MIGHUV) Assay, Area of Scratch Wound Inhibited Recovery (AID 2284336)
How it was run: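 HUVEC monolayers (9000 cells/well) were scratched after 24 h, dosed within 30 min (six concentrations, triplicate, 0.1% DMSO), allowed 24 h recovery, then fixed. Hoechst-stained nuclei in the wound imaged; cytochalasin D as reference.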

[12] = CCTE_Deisenroth_H295R-HTRF_384WELL_ESTRADIOL: CCTE's H295R-HTRF Assay Evaluation of Estradiol Concentration, Deisenroth Lab (AID 2284361; active means hit-call score of the fitted dose curve at least 0.9, where 1 is the maximum; inactive means score below 0.9); conditions: actives raise or lower the signal
How it was run: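 H295R cells exposed 48 h to chemicals at 0.001 - 100 uM final (nine points, triplicate); estradiol in conditioned medium measured by HTRF immunoassay, fitted bidirectionally versus DMSO. Viability by CellTiter-Glo on same plates.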

[13] = CCTE_Deisenroth_H295R-HTRF_384WELL_TESTOSTERONE: CCTE's H295R-HTRF Assay Evaluation of Testosterone Concentration, Deisenroth Lab (AID 2284373; active means hit-call score of the fitted dose curve at least 0.9, where 1 is the maximum; inactive means score below 0.9); conditions: actives raise or lower the signal
How it was run: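 Testosterone secreted into medium was quantified by direct HTRF immunoassay after a 48 h treatment of H295R adrenocortical cells (nine concentrations, 0.001–100 uM final). Gain or loss fitted relative to DMSO; CellTiter-Glo viability read on same plates.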

[14] = CCTE_Deisenroth_H295R-HTRF_384WELL_CTOX: Cytotoxicity Assessment in CCTE's H295R-HTRF Assay, Deisenroth Lab (AID 2284380)
How it was run: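 H295R adrenocortical carcinoma cells plated 24 h, then exposed 48 h to nine-point series 0.001–100 uM final, triplicate, n=5. ATP measured by CellTiter-Glo 2.0 luminescence on same plates after medium collection; loss versus DMSO.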

Oc1ccc2ccc3cccc4ccc1c2c34
outcome [1]: inactive | outcome [2]: inactive | outcome [3]: inactive | outcome [4]: inactive

Nc1ccc([N+](=O)[O-])cc1
AC50 (SERPINA7 (gene 6906)): 41.4 µM (active)

CC(C)COC(=O)c1ccccc1C(=O)OCC(C)C
outcome [5]: inactive | outcome [6]: inactive | AC50 (SERPINA7 (gene 6906)): 16.1 µM (active)

CCCCCOC(=O)c1ccccc1C(=O)OCCCCC
AC50 (SERPINA7 (gene 6906)): 7.46 µM (active)

Cc1ccc(N)c(N)c1
AC50 [7]: 50 µM (active) | AC50 (SRD5A2 (gene 6716)): 22.7 µM (active)

Clc1ccc(C(c2ccc(Cl)cc2)C(Cl)(Cl)Cl)cc1
outcome [8]: inactive

COP(=S)(OC)SCN1C(=O)c2ccccc2C1=O
outcome [9]: inactive | AC50 [5]: 80.7 µM (active) | AC50 [6]: 83.8 µM (active) | AC50 (SERPINA7 (gene 6906)): 37.5 µM (active)

O=C(Nc1ccccc1)c1ccccc1I
AC50 (SERPINA7 (gene 6906)): 15.7 µM (active)

Cc1cc(N=Nc2ccccc2C)ccc1N
AC50 [7]: 38.4 µM (active) | AC50 (SRD5A2 (gene 6716)): 50 µM (active) | AC50 (SERPINA7 (gene 6906)): 4.38 µM (active)

CO[C@@H]1[C@H](OC(=O)NC(=O)CCl)CC[C@]2(CO2)[C@H]1[C@@]1(C)O[C@@H]1CC=C(C)C
outcome [1]: inactive | outcome [10]: inactive | outcome [2]: inactive | outcome [11]: inactive | outcome [3]: inactive | AC50 [4]: 0.168 µM (active) | outcome [4]: inactive

C[C@]12C=CC3=C4CCC(=O)C=C4CC[C@H]3[C@@H]1CC[C@@H]2O
outcome [7]: inactive | outcome (SRD5A2 (gene 6716)): inactive

[Cl-].[Cl-].[Hg+2]
AC50 [7]: 73.3 µM (active) | AC50 (SRD5A2 (gene 6716)): 75.4 µM (active) | AC50 (SERPINA7 (gene 6906)): 27.6 µM (active)

OCCOCCO
outcome [9]: inactive

Nc1cc(Cl)cc(C(=O)O)c1Cl
outcome (SERPINA7 (gene 6906)): inactive

CC(C)(C)C(O)(CCc1ccc(Cl)cc1)Cn1cncn1 (stereo not drawn)
outcome [8]: inactive | outcome [9]: inactive | AC50 (SERPINA7 (gene 6906)): 26.9 µM (active) | outcome [12]: inactive | AC50 [13]: 2 µM (active)

c1ccc(N=Nc2ccccc2)cc1
outcome [8]: inactive | AC50 (SERPINA7 (gene 6906)): 50 µM (active)

CS(=O)(=O)NC(=O)c1cc(Oc2ccc(C(F)(F)F)cc2Cl)ccc1[N+](=O)[O-]
AC50 (SERPINA7 (gene 6906)): 16.1 µM (active)

O=P(OCCCl)(OCCCl)OCCCl
outcome [1]: inactive | outcome [9]: inactive | outcome [2]: inactive | outcome [11]: inactive | outcome [3]: inactive

O=[N+]([O-])c1ccc(Oc2ccc(Cl)cc2Cl)cc1
AC50 (SERPINA7 (gene 6906)): 5.39 µM (active) | outcome [12]: inactive | outcome [13]: inactive | outcome [14]: inactive

CNC(=O)Oc1cccc2c1OC(C)(C)C2
outcome [9]: inactive | outcome [5]: inactive | outcome [6]: inactive

COC(=O)Nc1nc2ccccc2[nH]1
outcome [9]: inactive | outcome [5]: inactive | outcome [6]: inactive

c1ccc(NNc2ccccc2)cc1
AC50 (SERPINA7 (gene 6906)): 39.1 µM (active)
